Assay outcomes deposited in PubChem BioAssay by National Center for Advancing Translational Sciences (NCATS).
L3MBTL1 block: blocks human L3MBTL1 | Q9Y468 | AlphaScreen L3MBTL1–H3K9me1 peptide binding | Potency, µM (titrated, usually from 57.1 µM), actives largely listed as inhibitors | 0.66% of 230,000 active; note: nearly all actives have a fitted effect of over 60% in size
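First, the protein-peptide complex forms for 30 min at room temperature (L3MBTL1 50 nM, biotinylated H3K9me1 peptide 75 nM). Next, compounds are pin-transferred and incubated 30 min. Finally, AlphaScreen beads are added and read after 30 min.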
BAZ2B block: blocks human BAZ2B | Q9UIF8 | AlphaScreen BAZ2B-H3K14Ac peptide displacement | Potency, µM (titrated, usually from 114 µM), usual class: inhibitors | 4.4% of 360,000 active | AID 504333; note: nearly all actives have a fitted effect of over 60% in size
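AlphaScreen luminescence quantifies BAZ2B engagement of H3K14Ac peptide; the protein and biotinylated peptide are both at 50 nM final, buffer PBS pH 7.4 with 0.01% Tween-20, all steps at room temperature.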
G9a block: blocks human histone lysine methyltransferase G9a | AID 504332 | 8.8% of 350,000 active | Potency, µM (top dose mostly 102 µM), actives largely listed as inhibitors | Q96KQ7 | G9a H3K9 monomethylation, AlphaScreen, 2 h; note: nearly all actives have a fitted effect of over 75% in size
Target sequence (Q96KQ7 913-1193 limits assumed): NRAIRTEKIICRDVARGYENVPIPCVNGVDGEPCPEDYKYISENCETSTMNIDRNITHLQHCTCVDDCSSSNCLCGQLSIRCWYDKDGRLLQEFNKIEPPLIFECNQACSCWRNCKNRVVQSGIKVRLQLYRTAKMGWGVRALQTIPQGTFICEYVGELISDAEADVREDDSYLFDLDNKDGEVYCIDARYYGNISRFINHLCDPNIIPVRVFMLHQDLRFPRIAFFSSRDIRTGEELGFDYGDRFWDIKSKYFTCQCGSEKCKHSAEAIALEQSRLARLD
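G9a (20 nM) was preincubated 15 min with compound, then reacted 2 h at room temperature with 500 nM biotin-H3K9 peptide and 20 µM SAM. Monomethyl-H3K9 detected by AlphaScreen using anti-H3K9me1 antibody.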
Sfp PPTase inh: blocks B. subtilis Sfp PPTase activity | Q9F4F7 | Biochemical Sfp PPTase activity, qHTS | Potency, µM, hits mostly inhibitors | 3.5% of 310,000 active;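 note: the enzyme is Sfp with the accession as filed and its product quenches rhodamine fluorescence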
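Reaction rates are the 30-min fluorescence difference (ex 525, em 598 nm) in wells containing 15 nM Sfp, 5 uM rhodamine-CoA and 12.5 uM BHQ-2-YbbR at pH 7.6 with 10 mM MgCl2.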
JMJD2A Tudor inh: blocks the human JMJD2A Tudor domain. O75164. AlphaScreen JMJD2A-Tudor / H3K4me3 peptide binding. Potency, µM (top dose mostly 114 µM), usual class: inhibitors. 4.4% of 390,000 active. AID 504339; note: nearly all actives have a fitted effect of over 50% in size
HP1b chromo inh: blocks HP1-beta chromodomain binding to methylated histone tails; P83916; AlphaScreen HP1-beta / biotin-H3K9me3 peptide binding; Potency, µM (titrated, usually from 114 µM), most hits filed as inhibitors; 0.56% of 390,000 active; note: nearly all actives have a fitted effect of over 70% in size
Target sequence (P83916 whole entry, looked up): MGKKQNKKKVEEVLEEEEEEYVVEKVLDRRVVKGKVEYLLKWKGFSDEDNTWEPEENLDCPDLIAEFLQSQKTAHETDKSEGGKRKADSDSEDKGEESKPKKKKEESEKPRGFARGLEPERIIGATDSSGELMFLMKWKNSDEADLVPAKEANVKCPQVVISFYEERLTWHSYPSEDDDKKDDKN
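AlphaScreen: HP1-beta (50 nM) preformed 30 min with biotin-H3(1-18)K9me3 peptide (50 nM) in PBS pH 7.4, 0.01% Tween-20. Compound added for 30 min at RT, then streptavidin donor/nickel chelate acceptor beads (10 ug/mL) for 30 min.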
A number is an active result; n = inactive; u = inconclusive; x = no result shown; [ ] = remark or other dose. Compounds with a hit are over-represented: about 12% of the library has one in this group of screens. Calls come from the whole dose curve; as a rule, active = well fitted curve in the direction sought with a large enough effect; inconclusive = small, poorly fitted or top-dose-only effect, or another doubt; inactive = no such curve, though single readings can be large; an effect the other way counts as inactive or inconclusive.

SMILES	L3MBTL1 block	BAZ2B block	G9a block	Sfp PPTase inh	JMJD2A Tudor inh	HP1b chromo inh
CCOc1ccc(S(=O)(=O)N(CC(=O)NCCc2ccc(OC)cc2)c2ccccc2)cc1	x	n	n	x	n	n
CCc1cc(=O)oc2cc(C)c(CN3CCCC(C)C3)c(O)c12 (stereo unspecified)	11µM	22µM	u	u	35µM	n
CCN(CC)CCCNC(=O)c1csc(Nc2cccc3ccccc23)n1	n	u	x	n	n	n
O=C(/C=C/c1ccco1)N1CCN(c2ccccc2)CC1	n	n	u	n	n	n
CCCCCCCCOc1ccc(C(=O)O)cc1	n	n	n[0.501 µM]	x	n	n
N#C/C(=C\c1ccc(N2CCOCC2)o1)C(=O)Nc1ccc(O)cc1	n	u	40µM	n	n	n
C(=N\N1CCN(C2c3ccccc3-c3ccccc32)CC1)/c1cccnc1	n	40µM	n[0.501 µM]	u	56µM	u
CCOC(=O)CNC(=O)CN1CCCN(S(=O)(=O)c2ccc(Br)s2)CC1	n	n	50.1µM	n	n	n
COc1ccccc1CNc1nc(-c2ccco2)nn1S(C)(=O)=O	x	n	n	x	n	n
O=C(NC1=C(Nc2ccc(F)cc2)C(=O)c2ccccc2C1=O)c1ccc(Cl)cc1	n	n	5µM	n	n	u
Cc1csc(NC(=O)CSc2ccc(-c3ccccn3)nn2)n1	x	7.1µM	n	n	22µM	n
COc1ccc(C2C(=O)N(C3CCCCCC3)CC(=O)N2CCc2ccccc2)cc1 (stereo unspecified)	x	n	n	x	n	n
Cc1ccc(Cn2c(C(C)Nc3nc(-c4ccc(C)cc4)cs3)nc3cc(Cl)c(Cl)cc32)cc1 (stereo unspecified)	n	40µM	28µM	n	u	45µM
O=C(N/N=C/c1cc(Br)c(O)c(Br)c1O)c1cccnc1	x	35.5µM	u	n	50.1µM	n
Cc1nnsc1C(=O)NNS(=O)(=O)c1ccccc1	n	u	n[12.7 µM]	n	u	n
COc1ccc(N2COC3c4cccc5cccc(c45)C32)cc1 (stereo unspecified)	n	45µM	u	n	63µM	n
CCOC(=O)CC(=O)COc1nc2cc3c(nc2o1)CCCC3	n	n	44.7µM	n	u	n
COc1ccc(N2C(=O)CSC2c2ccccc2)cc1 (stereo unspecified)	x	n	n	n	n	n
O=C(CCN1C(=O)/C(=C\C=C\c2ccccc2)SC1=S)Nc1ccc(C(=O)O)cc1	x	16µM	32µM	u	22µM	50µM
Cn1c2cc(S(C)=O)sc2c2cnn(Cc3cccc(N)c3)c(=O)c21 (stereo unspecified)	x	x	x	x	n	x
CC1C(=O)N2CCCc3cc(S(=O)(=O)Nc4ccc(Br)cc4F)cc1c32 (stereo unspecified)	x	n	n	x	n	n
CCCS(=O)(=O)c1nc(S(=O)(=O)c2ccc(C)cc2)c(N2CCc3ccccc3C2)s1	n	n	35µM	n	n	n
COC(=O)c1c(NC(=O)CC2Nc3cc(C)c(C)cc3NC2=O)sc(C)c1C (stereo unspecified)	n	n	20µM	56µM	n	n
O=C1[C@@H]2Cc3c([nH]c4ccccc34)C(c3ccccc3)N2C(=O)CN1C1CCN(Cc2ccccc2)CC1 (stereo partly specified)	x	31.6µM	79.4µM	n	u	n
Cc1cc(C)n(Cc2ccc(C(=O)Nc3cccc(Br)c3)o2)n1	n	n	79.4µM	n	n	n
SMILES	L3MBTL1 block	BAZ2B block	G9a block	Sfp PPTase inh	JMJD2A Tudor inh	HP1b chromo inh
CCOC(=O)[C@H]1[C@H]2COc3cc(OC)ccc3[C@@H]2N2C(=O)c3cc(F)ccc3NC(=O)[C@@]12C	n	n	n[2.33 µM]	x	n	n
CCCn1c(C(C)Nc2nc(-c3cccc(Br)c3)cs2)nc2ccccc21 (stereo unspecified)	n	n	u	n	u	n
Cc1cc(C)c(NC(=O)Cn2c(=O)nc(-c3ccccc3)c3cc(Cl)ccc32)c(C)c1	x	n	n	x	n	n
CCN(CC)C(=O)c1sc(NC(=O)C(C)Sc2nc(-c3ccccc3)cc(C(F)(F)F)n2)c(C(=O)OC)c1C (stereo unspecified)	x	n	3.5µM	x	n	n
CCn1c(CSc2nnc(-c3cccnc3)n2-c2ccccc2C)nc2cc(C(=O)O)ccc21	u	u	13µM	u	x	x
Clc1ccc(-c2noc(CN(Cc3ccccn3)CC3CCCO3)n2)cc1 (stereo unspecified)	n	n	n	u	n	n
Cc1cccc(N=C2NC(=O)S/C2=C\c2ccco2)c1	u	u	22.4µM	56.2µM	39.8µM	n
COc1cccc(NC(=S)N(CCc2c(C)[nH]c3ccc(C)cc23)Cc2cccs2)c1	n	n	n	n	u	n
N[C@H]1CONC1=O	x	x	u	x	n	n
CCOC(=O)c1ccc(NC(=O)C(Cc2ccccc2)N2Cc3ccccc3C2=O)cc1 (stereo unspecified)	x	n	n	x	n	n
CCc1c(C)sc(NC(=O)c2ccccc2[N+](=O)[O-])c1C(N)=O	n	n	44.7µM	n	n	n
O=C(CN1C(=O)/C(=C\C=C\c2ccccc2)SC1=S)Nc1ccc(F)cc1	n	n	n	n	n	n
Cc1nn(CCOc2ccccc2Cl)c(C)c1[N+](=O)[O-]	x	n	50.1µM	n	n	n
Cc1o[nH]c(=O)c1CC[C@H](N)C(=O)O	x	x	x	79.4µM	x	x
N#Cc1ccc2c(c1)NC(=O)C1CCCN21 (stereo unspecified)	x	n	14.1µM	n	n	n
CCOc1ccccc1OCC(=O)Nc1cc(S(=O)(=O)N2CCCCC2)ccc1OC	n	n	n[0.501 µM]	x	n	n
COc1ccccc1NC(=O)c1nn(C)c2c1CS(=O)(=O)c1ccccc1-2	x	n	n	x	n	n
COc1cc(C(=O)NC(c2ccccc2)c2ccccc2)cc(OC)c1C	x	u	50µM	n	n	n
CCOC(=O)C1CCN(C(=O)CCc2nc3ccccc3[nH]2)CC1	n	n	n	n	n	n
CCOC(=O)c1cc(CC)sc1NC(=O)C(c1ccccc1)c1ccccc1	n	n	n	n	n	n
Cc1oc(/N=C/c2ccccc2O)c(C#N)c1C	n	n	n	n	n	n
Cc1ccc2sc(NNC(=O)C3COc4ccccc4O3)nc2c1C (stereo unspecified)	n	u	32µM	u	u	n
O=C(N/N=C/c1c(O)ccc2ccccc12)c1ccc[n+](CCO)c1	35µM	13µM	u	n	28µM	n
